Values joined by “and” are separate entries in the source; they are usually repeats but may differ in a detail not shown here. Equal entries are not always repeated. Inconclusive results are not listed. Where a call stands in place of a potency, no number is given. Active and inactive are the calls of the source. Unless noted, calls come from the whole dose curve.
Assay: qHTS assay for small molecules that induce genotoxicity in human embryonic kidney cells expressing luciferase-tagged ATAD5 (AID 651632; active = well fitted activation curve with a large enough effect in the repeat runs; note: nearly all actives have a fitted effect of over 15% in size)
Settings: HEK293T ATAD5-luciferase induction, 16 h; series mostly up to 83.3 µM
How it was run: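 Cells were seeded at 2,000 per well, dosed with compound, and incubated 16 hr at 37C in 5% CO2. Luciferase activity was then quantified after a 30 min room-temperature incubation with Amplite.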
Potency is the fitted concentration of half-maximal effect.

Structure (SMILES) | Potency
c1cnc2cc3c(cc2n1)C1CNCC3C1 | inactive
NC(N)=NC(=O)Cc1c(Cl)cccc1Cl | inactive
CC(=O)OCC1=C(C(=O)O)N2C(=O)[C@@H](NC(=O)Cc3cccs3)[C@H]2SC1 | inactive
NCCCCCC(=O)O | inactive
CC1COC(=O)O1 (stereo not drawn) | inactive
OCC(CO)N[C@H]1C[C@](O)(CO)[C@@H](O)[C@H](O)[C@H]1O | inactive
C=C(C)C1CC=C(C)C(OC(C)=O)C1 (stereo not drawn) | inactive
C[N+]1([O-])CCOCC1 | inactive
Cc1cccc(O)c1C | inactive
Cc1cccc([N+](=O)[O-])c1C(=O)O | inactive
O=C(O)c1cc(Cl)cc(Cl)c1 | inactive
c1ccc2n[nH]nc2c1 | inactive
Nc1cc(Cl)c(-c2cc(Cl)c(N)cc2Cl)cc1Cl | 13.7 µM (active)
CCCNC(C)C(=O)Nc1ccccc1C (stereo not drawn) | inactive
OCCN1CCNCC1 | inactive
C/C=C/c1ccc(OCC)c(O)c1 | inactive
C=CC(=O)OCCCCCCCC | inactive
CC(C)(C)NCC(O)c1cc(O)cc(O)c1 (stereo not drawn) | inactive

Structure (SMILES) | Potency
CC(=O)OCCOCCOCCOC(C)=O | inactive
CNC1(C)C2CCC(C2)C1(C)C (stereo not drawn) | inactive
CCC(CO)(CO)COCC(CC)(CO)CO | inactive
CCN1CCCC1CNC(=O)c1cc(S(=O)(=O)CC)c(N)cc1OC (stereo not drawn) | inactive
O=C(O)CCc1ccccc1 | inactive
Nc1nc2ccccc2[nH]1 | inactive
COC(=O)c1cccc(C(=O)OC)c1 | inactive
CCC[C@H](N[C@@H](C)C(=O)N1[C@H](C(=O)O)C[C@@H]2CCCC[C@@H]21)C(=O)OCC | inactive
Cc1occc(=O)c1OC(=O)C(C)C | inactive
CC(C)C(=O)c1c(C(C)C)nn2ccccc12 | inactive
NC(N)=Nc1nc(CSCC/C(N)=N/S(N)(=O)=O)cs1 | inactive
CO[Si](OC)(OC)c1ccccc1 | inactive
CN1C(=O)c2ccc([N+](=O)[O-])cc2C1=O | inactive
CCOc1ccccc1C(N)=O | inactive
CC(C)(O)CCC(C)(C)O | inactive
[Cl][In]([Cl])[Cl] | inactive
CCn1cc(C(=O)O)c(=O)c2cc(F)c(N3CCNC(C)C3)c(F)c21 (stereo not drawn) | inactive
O=C(O)CP(=O)(O)O | inactive

Assay: qHTS assay for small molecule agonists of the p53 signaling pathway - cell viability (AID 651633); note: nearly all actives have a fitted effect of over 30% in size
Settings: p53RE-bla HCT-116 viability, ATP luminescence, 16 h; series mostly up to 83.3 µM
How it was run: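 p53RE-bla cells, seeded at 4,000 per well and rested 5 h at 37 C/5% CO2, received compounds in DMSO for 16 h at 37 C. CellTiter-Glo was then added, and luminescence was read after 30 min at room temperature to gauge cytotoxicity.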

Structure (SMILES) | Potency
c1cnc2cc3c(cc2n1)C1CNCC3C1 | inactive
NC(N)=NC(=O)Cc1c(Cl)cccc1Cl | inactive
CC(=O)OCC1=C(C(=O)O)N2C(=O)[C@@H](NC(=O)Cc3cccs3)[C@H]2SC1 | inactive
NCCCCCC(=O)O | inactive
CC1COC(=O)O1 (stereo not drawn) | inactive
OCC(CO)N[C@H]1C[C@](O)(CO)[C@@H](O)[C@H](O)[C@H]1O | inactive
C=C(C)C1CC=C(C)C(OC(C)=O)C1 (stereo not drawn) | inactive
C[N+]1([O-])CCOCC1 | inactive
Cc1cccc(O)c1C | inactive
Cc1cccc([N+](=O)[O-])c1C(=O)O | inactive
O=C(O)c1cc(Cl)cc(Cl)c1 | inactive
c1ccc2n[nH]nc2c1 | inactive
Nc1cc(Cl)c(-c2cc(Cl)c(N)cc2Cl)cc1Cl | 61.1 µM (active) and 54.5 µM (active)
CCCNC(C)C(=O)Nc1ccccc1C (stereo not drawn) | inactive
OCCN1CCNCC1 | inactive
C/C=C/c1ccc(OCC)c(O)c1 | inactive
C=CC(=O)OCCCCCCCC | inactive
CC(C)(C)NCC(O)c1cc(O)cc(O)c1 (stereo not drawn) | inactive

Structure (SMILES) | Potency
CC(=O)OCCOCCOCCOC(C)=O | inactive
CNC1(C)C2CCC(C2)C1(C)C (stereo not drawn) | inactive
CCC(CO)(CO)COCC(CC)(CO)CO | inactive
CCN1CCCC1CNC(=O)c1cc(S(=O)(=O)CC)c(N)cc1OC (stereo not drawn) | inactive
O=C(O)CCc1ccccc1 | inactive
Nc1nc2ccccc2[nH]1 | inactive
COC(=O)c1cccc(C(=O)OC)c1 | inactive
CCC[C@H](N[C@@H](C)C(=O)N1[C@H](C(=O)O)C[C@@H]2CCCC[C@@H]21)C(=O)OCC | inactive
Cc1occc(=O)c1OC(=O)C(C)C | inactive
CC(C)C(=O)c1c(C(C)C)nn2ccccc12 | inactive
NC(N)=Nc1nc(CSCC/C(N)=N/S(N)(=O)=O)cs1 | inactive
CO[Si](OC)(OC)c1ccccc1 | inactive
CN1C(=O)c2ccc([N+](=O)[O-])cc2C1=O | inactive
CCOc1ccccc1C(N)=O | inactive
CC(C)(O)CCC(C)(C)O | inactive
[Cl][In]([Cl])[Cl] | inactive
CCn1cc(C(=O)O)c(=O)c2cc(F)c(N3CCNC(C)C3)c(F)c21 (stereo not drawn) | inactive
O=C(O)CP(=O)(O)O | inactive

Assay: qHTS assay for small molecules that induce genotoxicity in human embryonic kidney cells expressing luciferase-tagged ATAD5 - cell viability (AID 651634); note: nearly all actives have a fitted effect of over 25% in size
Settings: HEK293T ATAD5-luc cells viability, CellTiter-Fluor, 15.5 h; series mostly up to 83.3 µM
How it was run: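 Cells (HEK293T, luciferase-tagged ATAD5) are seeded at 2,000 per well, dosed with compound or DMSO vehicle, and incubated 15.5 hr at 37C and 5% CO2. CellTiter-Fluor is added for 30 min before fluorescence is measured.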

Structure (SMILES) | Potency
c1cnc2cc3c(cc2n1)C1CNCC3C1 | inactive
NC(N)=NC(=O)Cc1c(Cl)cccc1Cl | inactive
CC(=O)OCC1=C(C(=O)O)N2C(=O)[C@@H](NC(=O)Cc3cccs3)[C@H]2SC1 | inactive
NCCCCCC(=O)O | inactive
CC1COC(=O)O1 (stereo not drawn) | inactive
OCC(CO)N[C@H]1C[C@](O)(CO)[C@@H](O)[C@H](O)[C@H]1O | inactive
C=C(C)C1CC=C(C)C(OC(C)=O)C1 (stereo not drawn) | inactive
C[N+]1([O-])CCOCC1 | inactive
Cc1cccc(O)c1C | inactive
Cc1cccc([N+](=O)[O-])c1C(=O)O | inactive
O=C(O)c1cc(Cl)cc(Cl)c1 | inactive
c1ccc2n[nH]nc2c1 | inactive
Nc1cc(Cl)c(-c2cc(Cl)c(N)cc2Cl)cc1Cl | 30.6 µM (active)
CCCNC(C)C(=O)Nc1ccccc1C (stereo not drawn) | inactive
OCCN1CCNCC1 | inactive
C/C=C/c1ccc(OCC)c(O)c1 | inactive
C=CC(=O)OCCCCCCCC | inactive
CC(C)(C)NCC(O)c1cc(O)cc(O)c1 (stereo not drawn) | inactive

Structure (SMILES) | Potency
CC(=O)OCCOCCOCCOC(C)=O | inactive
CNC1(C)C2CCC(C2)C1(C)C (stereo not drawn) | inactive
CCC(CO)(CO)COCC(CC)(CO)CO | inactive
CCN1CCCC1CNC(=O)c1cc(S(=O)(=O)CC)c(N)cc1OC (stereo not drawn) | inactive
O=C(O)CCc1ccccc1 | inactive
Nc1nc2ccccc2[nH]1 | inactive
COC(=O)c1cccc(C(=O)OC)c1 | inactive
CCC[C@H](N[C@@H](C)C(=O)N1[C@H](C(=O)O)C[C@@H]2CCCC[C@@H]21)C(=O)OCC | inactive
Cc1occc(=O)c1OC(=O)C(C)C | inactive
CC(C)C(=O)c1c(C(C)C)nn2ccccc12 | inactive
NC(N)=Nc1nc(CSCC/C(N)=N/S(N)(=O)=O)cs1 | inactive
CO[Si](OC)(OC)c1ccccc1 | inactive
CN1C(=O)c2ccc([N+](=O)[O-])cc2C1=O | inactive
CCOc1ccccc1C(N)=O | inactive
CC(C)(O)CCC(C)(C)O | inactive
[Cl][In]([Cl])[Cl] | inactive
CCn1cc(C(=O)O)c(=O)c2cc(F)c(N3CCNC(C)C3)c(F)c21 (stereo not drawn) | inactive
O=C(O)CP(=O)(O)O | inactive

Reference: PubChem BioAssay (Tox21)
